Screening results (PubChem)
RE007 growth inh – less growth of the S. pombe RE007 Vpr strain | S. pombe RE007 Vpr strain, BacTiter-Glo ATP luminescence, 24 h | Potency, µM (titrated, usually from 92.2 µM), for the others: at the highest dose activity change, negative = less growth, usual class: inhibitors | AID 651644 | 360,000 compounds, 0.21% hits; active = well fitted falling curve with a large enough effect; inconclusive = small, poorly fitted or top-dose-only effect; inactive = no such curve, though single readings can be large or run the other way; note: % is set by controls: 0 for no effect and ±100 for the full control effect; nearly all actives have a fitted effect of over 50% in size
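Fission yeast strain RE007, carrying one chromosomally integrated HIV-1 vpr copy, was seeded at OD 0.01 in PMG+AL medium with 23 nL pinned compound. After 24 h at 30 °C and 99% humidity, viability was read by BacTiter-Glo luminescence.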
NS1 inh – influenza NS1 inhibition. Potency, µM (doses to about 46.1 µM), inactives show at the top dose activity, positive = more growth. 270,000 compounds, 0.4% hits. AID 2326; calls by dose curve; note: actives are rising curves; nearly all actives have a fitted effect of over 50% in size
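OD600 was taken as the measure of yeast growth restored by compound in an NS1-expressing S. cerevisiae strain. Cells had been washed out of glucose medium and diluted 1:100 into galactose -URA medium, pH 6.0.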
LmPK inh – blocks Leishmania mexicana pyruvate kinase activity | Q27686 | purified LmPK, Kinase-Glo ATP luminescence, 1 h | Potency, µM (highest dose often 57.5 µM), inactives show at the top dose activity change, negative = inhibition, most hits filed as inhibitors | 290,000 compounds, 0.37% hits | AID 1721; note: % is set by controls: 0 for no effect and ±100 for the full control effect
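Pyruvate kinase activity monitored as ATP production (luciferase luminescence). Conditions: 0.1 nM enzyme, 0.5 mM PEP, 0.1 mM ADP, 1 h, RT; normalized against uninhibited and no-enzyme wells.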
Sm TGR inh – blocks Schistosoma mansoni thioredoxin glutathione reductase | Potency, µM (highest dose often 114 µM), inactives show top-dose activity change, negative = inhibition, hits mostly inhibitors | 360,000 compounds, 3% hits | purified TGR, DTNB reduction, TNB absorbance 405 nm; note: % is set by controls: 0 for no effect and ±100 for the full control effect; nearly all actives have a fitted effect of over 60% in size
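TGR 20 nM + NADPH 100 uM (dispensed conc.), cpd preinc 15 min RT; start with NADPH (500 uM addition) then DTNB (15 mM addition). Kinetic TNB absorbance, 405 nm filter. Four-parameter Hill fit across titration.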
Tb PYK inh – T. brucei pyruvate kinase inhibition; Q57TT1; TbPYK enzyme, Kinase-Glo Plus ATP luminescence, 45 min; Potency, µM (series often up to 76.8 µM), for the others: at the highest dose activity, negative = inhibition, most hits filed as inhibitors; 410,000 compounds, 0.12% hits; AID 624173; note: % is set by controls: 0 for no effect and ±100 for the full control effect; nearly all actives have a fitted effect of over 50% in size
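Luminescent Kinase-Glo Plus end-point after 45 min room-temperature reaction of T. brucei pyruvate kinase started with 130 uM ADP (final). Buffer TEA 50 mM pH 7.2 with KCl, MgCl2, BSA, Tween-20; titration-based qHTS with fitted concentration-effect curves.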
FBPA Giardia inh – inhibitors of Giardia lamblia fructose-1,6-bisphosphate aldolase; A8B2U2; purified Giardia FBPA; Potency, µM (top dose mostly 59.6 µM), for the others: at the top dose activity, negative = inhibition, actives largely listed as inhibitors; 290,000 compounds, 0.71% hits; note: % is set by controls: 0 for no effect and ±100 for the full control effect; nearly all actives have a fitted effect of over 55% in size
Target sequence (A8B2U2 whole entry, looked up): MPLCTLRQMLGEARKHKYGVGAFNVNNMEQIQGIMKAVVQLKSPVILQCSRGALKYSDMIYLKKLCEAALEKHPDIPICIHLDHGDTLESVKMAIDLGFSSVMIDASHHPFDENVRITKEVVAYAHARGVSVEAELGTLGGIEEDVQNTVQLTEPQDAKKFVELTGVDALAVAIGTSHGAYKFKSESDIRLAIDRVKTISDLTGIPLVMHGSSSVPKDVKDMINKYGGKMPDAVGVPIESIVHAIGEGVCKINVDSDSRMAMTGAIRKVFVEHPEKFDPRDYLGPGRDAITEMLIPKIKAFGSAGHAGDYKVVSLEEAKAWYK
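Giardia FBPA (40 nM reagent) was preincubated 10 min at RT with compound (up to 57.5 uM final), then substrate plus GAPDH/TPI/NAD/arsenate coupling system with diaphorase/resazurin was added; resorufin fluorescence (525/598 nm) was read after 20 min.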
* = called active by the depositor; ? = inconclusive; · = no result given; [ ] = dose if it differs, or a comment. Most compounds without a hit are left out; they make up all but 3.5% or so of the library. Unless noted, calls come from the whole dose curve; as a rule, active = well fitted curve in the direction sought with a large enough effect; inconclusive = small, poorly fitted or top-dose-only effect, or another doubt; inactive = no such curve, though single readings can be large; an effect the other way counts as inactive or inconclusive. Potency is the fitted concentration of half-maximal effect.

SMILES	RE007 growth inh	NS1 inh	LmPK inh	Sm TGR inh	Tb PYK inh	FBPA Giardia inh
OCCC1CN(C/C=C/c2ccco2)CCN1Cc1ccccc1 (stereo not drawn)	-3.2%	0.0%	-1.2%	20µM*	-8.4%	-10.1%
CCC1c2ccc(C)n2CCN1C(=O)Nc1ccc(F)cc1 (stereo not drawn)	5.1%	?	5.7%	10µM*	-17.1%	?
O=C(Nc1ccc2[nH]c(=O)[nH]c2c1)c1ccc([N+](=O)[O-])o1	-8.7%	·	·	39.8µM*	-2.7%	·
Oc1ccc2c3c1OC1C(O)C=CC4[C@@H](C2)NCC[C@]314 (stereo partly drawn)	·	·	·	·	-7.0%[157 µM]	·
CC(=O)c1ccc2c(c1)C1C(Cl)C(Sc3ccccc3[N+](=O)[O-])CC1C(c1ccccc1)N2 (stereo not drawn)	-12.8%	-10.0%	-8.4%	-7.7%	-13.9%	-8.9%
CCOC(=O)C1CCCN(S(=O)(=O)c2ccc(S(=O)(=O)N3CCCC3)cc2)C1 (stereo not drawn)	-0.6%	·	·	-0.4%	2.1%	·
CC1(C)CC(=O)C(N=Nc2ccc(S(=O)(=O)N3CCOCC3)cc2)=C(O)C1	-8.7%	12.2%	-2.6%	39.8µM*	-6.9%	-1.0%
Cc1ccc2nc(-c3ccc4c(c3)OCCO4)cn2c1	?	-1.8%	14.1µM*	20.8%	-10.8%	?
CCSC1=NC(C)(C)C=C(/C=C/c2ccc(Cl)cc2Cl)N1	-15.5%	-56.1%	0.3%	17.8µM*	-7.4%	-12.3%
COc1cccc(CNC(=O)COC(=O)c2nc(Cl)c(Cl)c(Cl)c2Cl)c1	-23.4%	·	·	3.16µM*	-4.3%	·
O=C(Nc1nnc(-c2ccccc2)s1)c1ccccc1F	1.8%	-42.7%	-5.1%	13.2%	4.2%	-28.7%
Cc1cc2nc(-c3ccccc3)cc(=O)n2[nH]1	-6.1%	3.2%	-1.0%	-13.0%	-7.5%	?
O=C1Nc2ccccc2N=C(c2ccccc2)C1N1CCOCC1 (stereo not drawn)	-6.0%	-17.3%	-0.2%	1.2%	5.5%	-8.2%
O=C(O)/C=C/C(=O)Nc1cccc2c1-c1ccccc1C2=O	-2.3%	·	·	·	1.8%	·
CN(C)c1ccc(C=NN2CCCCCC2)cc1	4.3%	·	·	·	-9.8%	·
O=C(NN1CCOCC1)c1cc(-c2ccc(Br)s2)nc2ccccc12	-3.8%	·	-7.0%	1.6%	0.5%	1.7%
CC(C)c1ccc(S(=O)(=O)c2nnn3c2nc(N2CCCC2)c2sccc23)cc1	·	·	·	6.3%	0.4%	·
CC(C)Oc1ccc(CNC(=O)c2ccc3nc(SCc4ccc(F)cc4)n(C)c3c2)cc1	·	·	·	13.7%	-7.3%	·
COc1cc(CNC(=O)c2cc(-c3ccccc3)n[nH]2)cc(OC)c1OC	·	·	·	-0.6%	-9.1%	·
COc1ccc(NC(=S)Nc2ccc3snnc3c2)cc1	4.0%	5.8%	5.7%	15.8µM*	-11.7%	?
COc1cc(-c2cc(C(=O)Nc3cccc(S(=O)(=O)N(C)C)c3)c3ccccc3n2)cc(OC)c1OC	-17.1%	10.2%	-1.0%	2.6%	-2.2%	-6.0%
Cc1onc(-c2c(Cl)cccc2Cl)c1C(=O)NNc1ccccc1	220.1%	-5.1%	5.4%	50.1µM*	-6.1%	0.4%
CCN(CC)c1ccc(/C=N/Nc2ccc(C)cc2)c(O)c1	-21.0%	12.5%	-0.5%	3.98µM*	-5.8%	?
CC1=C(c2ccc(Cl)cc2)S(=O)(=O)NC1=NCCCN1CCN(c2cc(C)ccc2C)CC1	·	·	·	-1.3%	-4.2%	·
CN(C)CCNc1oc(COc2cccc(Cl)c2)nc1C#N	0.2%	-2.9%	0.5%	35.5µM*	4.6%	-4.7%
SMILES	RE007 growth inh	NS1 inh	LmPK inh	Sm TGR inh	Tb PYK inh	FBPA Giardia inh
Oc1c(Cl)cc(Cl)c2c1NCCC2	?	-50.5%	-0.8%	1µM*	-17.4%	?
Cc1cccc(CS(=O)(=O)c2ncc(Cl)c(C(=O)NCc3ccccc3)n2)c1	-5.2%	-2.5%	-8.7%	7.94µM*	8.1%	·
COc1ccc(N(CC(=O)N/N=C/c2ccco2)S(=O)(=O)c2ccccc2)cc1	3.7%	-10.8%	2.3%	28.2µM*	1.8%	8.3%
COc1cccc(NC(=O)Cn2c(=O)n(-c3ccccc3)c(=O)c3c4c(sc32)CCCC4)c1	·	·	·	4.0%	2.6%	·
CCC(=O)C1=C(c2cccc([N+](=O)[O-])c2)N(C(=O)CC)n2c(nnc2-c2ccccc2)S1	·	·	·	-2.0%	4.2%	·
CCOC(=O)c1c(C)c(-c2ccccc2)n(CC(=O)NC2CCCCC2)c1C	·	·	·	0.4%	-12.7%	·
CN(CCC#N)C(=O)COC(=O)c1ccccc1C(=O)c1ccc(Cl)c([N+](=O)[O-])c1	2.6%	·	0.3%	12.6µM*	-1.6%	-1.8%
COc1ccc(-c2n[nH]c(=S)n2-c2cc(OC)ccc2OC)cc1	5.5%	6.0%	3.55µM*	6.4%	2.82µM*	0.3%
CC(C)c1ccc(NC(=O)Cn2cc(S(=O)(=O)Cc3cccc(Cl)c3)c3ccccc32)cc1	·	·	·	1.6%	-2.6%[15.4 µM]	·
Cc1nn(C)c(C(=O)N/N=C/c2ccccn2)c1[N+](=O)[O-]	12.6%	-30.5%	-13.6%	-5.8%	0.3%	·
O=C1CC(N2CCN(Cc3ccc4c(c3)OCO4)CC2)C(=O)N1c1cccc2ccccc12 (stereo not drawn)	-7.1%	1.5%	-6.1%	-20.2%[57.1 µM]	-1.9%	2.0%
C/C(=C(\CCO)SSCC1CCCO1)N(C=O)Cc1cnc(C)nc1N (stereo not drawn)	·	·	·	·	4.8%	·
Cc1cc(-c2ccccc2)nc2c(Br)c(=O)[nH]n12	1.0%	?	1.4%	44.7µM*	-11.3%	3.0%
O=C(O)CCCN1C(=O)/C(=C/C=C/c2ccco2)SC1=S	-5.3%	5.2%	-13.3%	1.78µM*	-25.7%	12.8%
CC(C)CCC[C@](C)(O)c1ccc(C(=O)O)cc1O	-9.7%	·	·	·	0.5%	·
COc1ccc(-c2nc(/C=C3\C(C)=Nc4ccccc43)c(O)o2)cc1	-1.2%	·	4.9%	44.7µM*	1.8%	-6.6%
CCc1cc(C(c2ccccn2)N2CCN(C)CC2)c(NC(=O)c2ccccc2)s1 (stereo not drawn)	-14.6%	?	-6.9%	11.2µM*	6.1%	4.7%
O=C(CCc1nnc(C2CCCCC2)o1)N1CCN(c2ccccc2F)CC1	12.3%	9.0%	-8.1%	-28.1%	-10.7%	15.4%
COc1ccc(-c2nc(CS(=O)CC(=O)NCCc3ccc(Cl)cc3)c(C)o2)cc1OC (stereo not drawn)	·	·	·	?	-5.2%	·
Cc1ccc2oc(=O)c(/C=C(\O)C(C)(C)C)nc2c1	-7.1%	·	1.5%	-7.6%	12.1%	-25.5%
Cc1cccc(C(=O)NNS(=O)(=O)c2ccc(F)cc2)c1	5.2%	1.3%	-1.1%	-3.7%	0.1%	-9.2%
C[n+]1ccccc1/C=C/c1ccccc1Cl	-15.4%	26.2%	0.8%	22.4µM*	-21.9%	?
